# The whole screen tested about 290,000 compounds, of which about 890 (0.31%) were called active. The sample holds actives, similar compounds and a random draw of the others, so the mix is not that of the screen. Rule as the data show it: active = inhibition mostly above about 52% (no sharp cut-off); inactive = mostly below about 76%.
# Experiment: inhibitors of HIV fusion peptide binding, primary screen, biochemical, uHTS, fluorescence dequenching (AID 1986)
# Conditions: cell-free peptide binding, 30 min, stronger effect = higher value
# [1] = measured here: repeat confirmation average inhibition, at 18.6 µM
Compound,inhibition (at 20 µM),inhibition [1] [%]
CCCCC1=CC2=CC(=O)C(C)(OC(=O)CCc3ccccc3)C(=O)C2=CO1 (stereo unspecified),41.7% (inactive),
CN(C)c1ccc(/C=N/N(CCO)C2=NS(=O)(=O)c3ccccc32)cc1,159% (inactive),
COC(=O)c1cccc(Cn2nnc3ccccc3c2=O)c1,0.9% (inactive),
CCCc1ccc(Oc2coc3cc(OCC(=O)Nc4ccccc4C)ccc3c2=O)cc1,-2.2% (inactive),
COc1ccccc1-n1c(C)nc2cc(C(=O)NCC3CCCO3)ccc21 (stereo unspecified),0.3% (inactive),
CCO/C(C)=C1/SC(=S)NC1=O,-1% (inactive),
O=C1NC(=Nc2ccccc2Cl)S/C1=C\c1cc([N+](=O)[O-])ccc1O,89.1% (active),124
COC(=O)CCSCC(=O)Nc1ccc(S(=O)(=O)N2CCOCC2)cc1OC,0.8% (inactive),
COc1ccc(/C=C/C(=O)NC(=S)Nc2ccccc2)cc1OC,1.5% (inactive),
O=C(Nc1nc(-c2ccco2)c(-c2ccco2)s1)C1CCC1,63.8% (active),
COc1ccc(OC)c(NC(=O)CN(C)S(=O)(=O)c2ccc3nc(C)sc3c2)c1,-0.6% (inactive),
Cc1cccc(NC(=O)CN2C(=O)S/C(=C\c3ccc(-c4cccc(C(=O)O)c4C)o3)C2=O)c1,55.2% (active),
O=C(O)c1cccc(-c2ccc(/C=c3/sc4nc5ccccc5n4c3=O)o2)c1,78% (active),
CCC1=NN2C(=N)/C(=C\c3cccn3-c3ccc(C)cc3C)C(=O)N=C2S1,51% (active),
O=[N+]([O-])c1sccc1CS(=O)(=O)c1ccccc1,-1.5% (inactive),
Cc1ccc(C)c(S(=O)(=O)NCCCn2ccnc2)c1,-0.3% (inactive),
CC(N=C(NS(=O)(=O)c1ccc(Cl)cc1)c1ccccc1)C(=O)O (stereo unspecified),-0.1% (inactive),
COc1c(O)cc2oc(-c3ccc(O)c(O)c3)cc(=O)c2c1O,20.2% (inactive),
CC1=CC(=C(C#N)c2nc3ccccc3s2)C=C(C)N1c1ccc(F)cc1F,22.6% (inactive),

Compound,inhibition (at 20 µM),inhibition [1] [%]
CSc1nc2ccccc2n1CC(=O)Nc1ccc(C)c(C)c1,0.9% (inactive),
Cc1nn(CC(=O)N2CCCC2)c(=O)c2nn(-c3ccccc3)c(C)c12,0.3% (inactive),
COC(=O)c1ccc(COc2ccc(/C=C(\C#N)c3nc4ccccc4[nH]3)cc2OC)o1,4.4% (inactive),
Cc1ccc(C)c(NC(=O)c2ccccc2NS(=O)(=O)c2cc([N+](=O)[O-])ccc2C)c1,47.1% (inactive),
Cc1c(N2C(=O)/C(=C\c3ccc(N(C)C)cc3)N(C)C2=S)c(=O)n(-c2ccccc2)n1C,52.4% (active),74.6
O=C(/C=C/c1ccco1)Nc1ccccc1C(=O)O,58.3% (inactive),24.2
O=C(O)CCCCCN1C(=O)/C(=C/c2ccncc2)SC1=S,9.2% (inactive),
COc1cc(OC)cc(C(=O)n2nc(C)cc2C)c1,-0.7% (inactive),
O=C(Nc1ccc(N2CCOCC2)cc1)C1(S(=O)(=O)c2ccccc2)CC1,-1.1% (inactive),
Oc1ccc(Cl)cc1N=Nc1ccccc1,-2.6% (inactive),
CS(=O)(=O)Oc1ccc2c(c1)O/C(=C\C=C\c1ccccc1)C2=O,3.8% (inactive),
Cc1c(NC(=O)c2cccs2)c(=O)n(-c2ccccc2)n1C,-1.2% (inactive),
O=C1NC(=S)S/C1=C/c1ccc(N2CCOCC2)o1,18.7% (inactive),
COc1ccc(N2C(=O)c3cccc4c(N(C)CCO)ccc(c34)C2=O)cc1,150% (inactive),
O=C(CN1C(=O)NC2(CCCC2)C1=O)Nc1cccc(Cl)c1Cl,0.8% (inactive),
CN(/C=C/C(=C/C=[N+](C)c1ccccc1)OCCCS(=O)(=O)[O-])c1ccccc1,71.6% (active),
N=C1S/C(=C\c2ccc(-c3cccc(Cl)c3)o2)C(=O)N1c1nccs1,68.1% (inactive),15.5
CC(C)[C@@H]1NC(=O)N(c2ccc(Oc3ccccc3)cc2)C1=O,-2.5% (inactive),
CCOc1ccc(CC(=O)Nc2cc(=O)n(C)c(=O)n2C)cc1,1.4% (inactive),

Compound,inhibition (at 20 µM),inhibition [1] [%]
CCCN1CCN(c2nc(-c3cccs3)nc3ccccc23)CC1,0.8% (inactive),
COc1ccc(NC(=O)/C(C#N)=C/C=C/c2ccco2)cc1,80.7% (active),
C=CCCC(=O)N1CCC(n2nccc2NC(=O)CCCc2ccccc2)CC1,-2.2% (inactive),
N#CC(C#N)=Cc1ccc(OCC(=O)N2CCOCC2)cc1,0.6% (inactive),
CCC1(CC)Cc2ccccc2C(=C(C#N)C#N)N1,0.7% (inactive),
Cc1c(N2C(=O)/C(=C/c3ccccc3)SC2=S)c(=O)n(-c2ccccc2)n1C,-4.2% (inactive),
CN1CC=C2C(C#N)=C(N)C(C#N)(C#N)[C@H](c3ccoc3)[C@H]2C1,0.3% (inactive),
O=C(O)c1cccc(-c2ccc(/C=N/n3cnnc3)o2)c1,1.6% (inactive),
COCCSc1nnc(NC(=O)c2ccc(NC(=O)C(C)C)cc2)s1,1.5% (inactive),
CCOC(=O)c1c(NC(=S)Nc2ccc(Cl)cc2)sc2c1CCN(C)C2,23.1% (inactive),
COc1ccc2nc(C)cc(NCc3cccc(C(F)(F)F)c3)c2c1,-0.7% (inactive),
O=C(O)CCc1cc(I)c(Oc2ccc(O)c(I)c2)c(I)c1,75.1% (active),
O=C1/C(=C/c2ccco2)Cc2ccccc21,29.3% (inactive),
Cc1ccc(NC(=O)Cn2cnc3sc(C(=O)NCc4ccco4)c(C)c3c2=O)cc1Cl,-1.5% (inactive),
COc1cc(/C=C2\SC(=O)NC2=O)ccc1Oc1ccc([N+](=O)[O-])cc1[N+](=O)[O-],63% (active),
Cc1ccc(/C=C2/NC(=O)N(Cc3ccccc3)C2=O)s1,36.8% (inactive),
Cc1[nH]c2ccccc2c1/C=C/c1cc[n+](C)cc1,144% (inactive),
COc1ccccc1-c1c(C(F)(F)F)oc2cc(OCC(=O)Nc3ccccc3C(F)(F)F)ccc2c1=O,3.1% (inactive),
Cc1cccc(Cn2c(=O)c3c(nc4n3CCN4Cc3ccco3)n(C)c2=O)c1,-3% (inactive),

# Reference: PubChem BioAssay AID1986 (Sanford-Burnham Center for Chemical Genomics, 2009)
